Results on 48 compounds are retold here after PubChem BioAssay AID2685 (National Center for Advancing Translational Sciences (NCATS), 2010).

Hit rate of the full screen: of about 320,000 compounds, about 2,100 (0.66%) were called active. Inconclusive results (about 53%) are left out. Calls follow the shape of the dose curve; as a rule, active = well fitted inhibition curve with a large enough effect in the signal ratio, with a control signal flat (not every such curve was filed as active); inconclusive = small, poorly fitted or top-dose-only effect, or effect the other way, or a change in a side signal; inactive = flat fitted curve, though single readings scatter; the % refers to the signal ratio. Only a selection was taken, and actives are over-represented in it overall.
Potency is read from the fitted curve at half-maximal effect.

The assay is described as follows: qHTS Assay for Lipid Storage Modulators in Drosophila S3 Cells.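 As to cell number change: cells counted by Cell Tracker Red CMTPX staining in the red channel.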 As to lipid storage change, negative = inhibition: % is scaled to controls: 0 for no effect and ±100 for the full control effect. The following applies: BODIPY lipid droplet fluorescence, 18-24 h, cells fed with added oleic acid; cell number change: measured here: cell count max response; series mostly up to 46.1 µM; lipid storage change, negative = inhibition: at the top concentration. A digest of the protocol: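 Drosophila S3 cells loaded with oleic acid (400 uM, as added) and compounds at several concentrations; lipid droplets imaged by 488-nm laser-scanning cytometry, 500–530 nm intensity and object ratio to cell channel. Percent activity normalized to 20 uM Triacsin C.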
(In qHTS, concentration-response curves come from the screen itself.)
On to `CCOC(=O)C1CCCN(C(=O)c2cc(S(=O)(=O)Nc3ccccc3OC)ccc2C)C1` (centres undefined), for which the “lipid storage change, negative = inhibition” value was 7.98% (inactive) and the cell number change was 12%. Take `CCN1CCN(Cc2ccc(NC(=O)c3ccc(C)c(NC(=O)c4cccc5[nH]ccc45)c3)cc2C(F)(F)F)CC1`: the “lipid storage change, negative = inhibition” value is -1.09% (inactive) and the cell number change is -3.74%. On to `O=C(Nc1nnc(SCC(=O)N2CCOCC2)s1)c1ccccc1`, for which the compound was classed as inactive.

As for `COc1ccc(CNc2ncccn2)cc1OC`, the result was inactive and the cell number change was found to be 2.02%.

Take `NC(=O)c1ccc(N=Nc2c(O)c3ccccc3[nH]c2=O)cc1`: the “lipid storage change, negative = inhibition” value is 5.32% (inactive) and the cell number change was 9.46%.

With `COc1ccc(C2c3[nH]c4ccccc4c3CCN2Cc2cccn2-c2ncccn2)cc1C` (centres undefined), the Potency is 16.4 µM (active) and the cell number change was determined as -1.91%. Take `COc1cc(/C=C2\SC(=S)N(CC(=O)Nc3ccc(O)cc3)C2=O)cc(OC)c1OC`: the “lipid storage change, negative = inhibition” value is 12.1% (inactive) and the cell number change worked out at 19.7%. As to `COc1ccc(NC2CCCN(C(=O)CCN3CCCC3=O)C2)cc1` (centres undefined), the “lipid storage change, negative = inhibition” value is 8.07% (inactive) and the cell number change is 24.3%.

As to `O=C(NCCC1CCCCN1S(=O)(=O)c1ccc(F)cc1)C(=O)NC1CC1` (centres undefined), the “lipid storage change, negative = inhibition” value is 12.8% (inactive). With `COc1ccc(NC(=O)CN(C)C(=O)/C=C/c2ccc(OCc3ccccc3)cc2)cc1`, the Potency is 0.731 µM (active) and the cell number change was -11.8%. As for `C=CCN1C(=O)C2(OCCO2)c2cc(C)ccc21`, the “lipid storage change, negative = inhibition” value is -2.45% (inactive) and the cell number change stood at 5.32%. Turning to `CCOC(=O)[C@H]1[C@H]2COc3ccc(C)cc3[C@@H]2N2C(=O)c3cc(F)ccc3NC(=O)[C@@]12C`, the “lipid storage change, negative = inhibition” value is 11.9% (inactive) and the cell number change worked out at -22.1%. On to `Cc1cccc(NC(=S)NC2CCCC2)c1`, for which the “lipid storage change, negative = inhibition” value was 17.3% (inactive) and the cell number change is 10.6%. The matching figures for `COc1ccc(/C=C/C(=O)N2CCN(c3ccccn3)CC2)c(OC)c1OC`: -3.76% (inactive) and 5.19%. For `COc1cc(OC)cc(C(=O)N2CCN(C(=O)c3ccc(OC)c(OC)c3)CC2)c1`, the “lipid storage change, negative = inhibition” value is 2.98% (inactive) and the cell number change is 14.7%. Consider `O=C(NC(=S)NCc1cccnc1)c1cc2ccccc2o1`, for which the “lipid storage change, negative = inhibition” value was 4.99% (inactive) and the cell number change amounted to -19.5%.

Consider `O=C(O)c1c(Cl)nc2ccccn12`, for which the Potency was 4.61 µM (active) and the cell number change was -7.31%. Regarding `CCOC(=O)CSc1ccc(S(=O)(=O)N(C)C2CCCCC2)cc1[N+](=O)[O-]`, the Potency was 25.9 µM (active) and the cell number change is -12.4%.

Turning to `S=C(NCCc1ccccc1)N1CCn2cccc2C1c1cccnc1` (centres undefined), the “lipid storage change, negative = inhibition” value was -3.98% (inactive) and the cell number change was -24.1%.

For `CC(C)C(=O)Nc1ccc(-c2nc3ncccc3o2)cc1`, the call was inactive and the cell number change came out at 0.493%. Regarding `COc1cc(CO)cc(Br)c1OCC(=O)O`, the Potency is 2.06 µM (active) and the cell number change was 9.61%. For the compound `Cc1c(OC(C)C(=O)N[C@H](C(=O)O)c2ccccc2)ccc2c3c(c(=O)oc12)CCCC3` (some centres undefined), the “lipid storage change, negative = inhibition” value is -14.4% (inactive) and the cell number change is -8.43%. Consider `Cn1nccc1C(=O)NC1CC(C)(C)Cc2c1cnn2-c1ccc(F)cc1` (centres undefined), for which the “lipid storage change, negative = inhibition” value is 9.92% (inactive).

Turning to `COc1cc(C(=O)OCC(=O)N2CCC(Cc3ccccc3)CC2)cc(OC)c1OC`, the “lipid storage change, negative = inhibition” value is 27.5% (inactive). As to `CCOc1ccc(OCC)c(S(=O)(=O)NCc2ccccn2)c1`, the compound was classed as inactive and the cell number change amounted to -15.9%. For the compound `COc1cccc(CN2CCSCC2)c1OC`, the call was inactive and the cell number change is 10.1%. For the compound `CCN1CCN(Cc2ccc(NC(=O)c3ccc(C)c(NC(=O)c4ccnnc4)c3)cc2C(F)(F)F)CC1`, the “lipid storage change, negative = inhibition” value is 15.2% (inactive). Consider `COc1ccc(Cn2nnc3c(=O)[nH]c(C4CCN(S(=O)(=O)c5ccc(C)cc5)CC4)nc32)cc1`, for which the Potency is 13 µM (active) and the cell number change is -52.1%. For the compound `Cc1nc(Cl)sc1C(=O)Nc1ccccc1Cl`, the “lipid storage change, negative = inhibition” value is -5.61% (inactive) and the cell number change was -11.3%. As to `CC(=O)/C(=C/Nc1ccc(Oc2ccccc2)cc1)c1ccccc1`, the compound was classed as inactive. `COc1cccc(/C=N/NC(=O)c2nc(-c3ccccc3)cc(-c3ccccc3)n2)c1O`: the “lipid storage change, negative = inhibition” value is 5.35% (inactive) and the cell number change is -7.98%. Take `CN(C)c1ccc(/C=C2\C(=N)N3C(=NC2=O)Sc2cc(S(C)(=O)=O)ccc23)cc1`: the Potency is 5.8 µM (active) and the cell number change is 29.8%. In the case of `CCOC(=O)c1c(NC(=O)Cn2cnc([N+](=O)[O-])n2)sc2c1CCC(C)C2` (centres undefined), the “lipid storage change, negative = inhibition” value was 6.52% (inactive) and the cell number change was 2.74%. `COc1ccc(C2CC(c3ccccc3)=NN2C(=O)COC(=O)c2cccnc2)cc1` (centres undefined): the “lipid storage change, negative = inhibition” value is -12% (inactive) and the cell number change is -20.7%. Turning to `Cc1noc(C)c1C(=O)OCC(=O)Nc1cccc(S(=O)(=O)N(C)C)c1`, the “lipid storage change, negative = inhibition” value was 3.18% (inactive) and the cell number change is -1.55%. Consider `CCC(CC)NC(=O)Nc1cccc(C)c1C`, for which the call was inactive and the cell number change is -9.81%. The matching figures for `CCOC(=O)c1cc2sc(C)cc2n1CC(=O)NCCc1ccccc1`: “inactive” and 5.86%. For the compound `OCCNc1ncnc2c1sc1nc(N3CCOCC3)c3c(c12)CCC3`, the “lipid storage change, negative = inhibition” value was 24.5% (inactive) and the cell number change is 0.136%. For `O=C(Nc1c2c(nn1-c1ccccc1)CS(=O)C2)c1ccc2c(c1)OCO2` (centres undefined), the “lipid storage change, negative = inhibition” value was -19.3% (inactive) and the cell number change turned out to be 12.2%.

Consider `COc1ccc(NC(=O)Nc2nnc(Cc3ccc(F)cc3)s2)cc1`, for which the “lipid storage change, negative = inhibition” value is 2.57% (inactive) and the cell number change was -7.21%.

With `CCO[C@H]1OC(C(=O)N2CCN(C)CC2)=C[C@@H](C2CC2)[C@@H]1CCCO`, the “lipid storage change, negative = inhibition” value is -7.66% (inactive). For the compound `CN(C(=O)c1cccc(NC(=O)c2ccco2)c1)c1ccccc1`, the “lipid storage change, negative = inhibition” value was 27% (inactive) and the cell number change is 8.03%. In the case of `COc1ccc(NC(=O)CSc2nc3ccccc3nc2N2CCCCC2)cc1`, the “lipid storage change, negative = inhibition” value was -10.7% (inactive) and the cell number change is -10.4%.

With `CC(C)(C)c1ccc(C(=O)NCc2ccccc2)cc1`, the “lipid storage change, negative = inhibition” value is -22.5% (inactive) and the cell number change was -10.5%.

In the case of `O=C(NCc1ccccc1Cl)C1CCC(=O)N(CCCN2CCCC2=O)C1` (centres undefined), the result was inactive and the cell number change amounted to -14.7%.

As for `CCN(CC)S(=O)(=O)c1ccc2oc(C(=O)NCC3COc4ccccc4O3)c(C)c2c1` (centres undefined), the Potency is 0.461 µM (active) and the cell number change was -14.2%.

For `CCCC1(C(=O)OCC)NC(c2ccc(N(C)C)cc2)C2C(=O)N(c3ccc4c(c3)OCCO4)C(=O)C21` (centres undefined), the “lipid storage change, negative = inhibition” value is -5.4% (inactive) and the cell number change was 7.42%.

`COc1ccc(N2CCN(C(=O)c3ccc(CNS(=O)(=O)c4cc(C)ccc4C)cc3)CC2)cc1`: the Potency was 7.31 µM (active) and the cell number change was -25.1%.
